This passage reports Potency results from PubChem BioAssay (Tox21).

Records with an inconclusive call do not appear. Entries that show only a call come without a potency. Calls of active or inactive are those of the source. The call rests on the fitted dose curve; in most records, active means well fitted cell-killing curve with a large enough effect in the repeat runs; inconclusive means weak or mixed curves, or effect the other way; inactive means flat fitted curve, though single readings scatter.
Potency means the concentration at half of the fitted maximal effect.

The test can be described thus: qHTS assay to identify small molecule that activate the aryl hydrocarbon receptor (AhR) signaling pathway - cell viability counter screen (AID 743086). Further: nearly all actives have a fitted effect of over 45% in size. The note with it: HepG2-AhR-luc viability, CellTiter-Fluor, 24 h; series mostly up to 70.3 µM. The text has this: U.S. Tox21 Program National Center for Advancing Translational Sciences [NCATS] NIH Chemical Genomics Center [NCGC] U.S. Environmental Protection Agency [EPA] National Institutes of Environmental Health Sciences [NIEHS] National Toxicology Program [NTP] U.S. Food and Drug Administration [FDA] Tox21 Assay overview: The Aryl hydrocarbon Receptor (AhR), a member of the family of basic helix-loop-helix transcription factors, is crucial to adaptive responses to environmental changes. AhR mediates cellular responses to environmental pollutants such as aromatic hydrocarbons through induction of phase I and II enzymes but also interacts with other nuclear receptor signaling pathways A cell based HepG2-AhR-luc assay (HG2L7.5c1 cell line, developed by Dr. Michael S. Denison, University of California at Davis) was used to assess the activation of AhR. HepG2 (human hepatocellular carcinoma) cells were stably transfected with an Ah receptor-responsive firefly luciferase reporter gene plasmid containing 20 dioxin responsive elements and luciferase reporter gene. Increased luciferase activity can be used to identify the compounds that induce AhR activation. The cytotoxicity of the compounds screened against the HepG2-AhR-luc cell line was tested in parallel by measuring the cell viability using CellTiter-Fluor assay in the same wells.
Tox21 Assay Protocol Summary: 4000 cells in 5 uL/well were dispensed into white wall/solid bottom 1536-well plates using a Multidrop Combi (Thermo Fisher Scientific Inc., Waltham, MA) dispenser. After the assay plates were incubated at 37C for 5 h, 23 nL of compound or DMSO vehicle was transferred to the assay plates by a pintool station (Kalypsys, San Diego, CA). The plates were incubated at 37C for 24 hr. For cell viability measurement, 1 ul/well of CellTiter-Fluor reagent (Promega, Madison, WI) was added into the assay plates using a Flying Reagent Dispenser (FRD) (Aurora Discovery, CA),and then the assay plates were incubated at 37C for 30 min. The fluorescence intensity in the plates was measured using a ViewLux plate reader (PerkinElmer, Shelton, CT), followed by the addition of 4 uL of ONE-Glo Luciferase Assay reagent (Promega) using an FRD (Aurora Discovery). After the assay plates were incubated at room temperature for 30 min, luminescence intensity was measured using a ViewLux plate reader (Perkin Elmer).
Background: Quantitative high-throughput screening tests each substance at several concentrations.
As to `CC(C)=CCCC(C)C=O` (stereo not given), the Potency result is “inactive”. The same measure for `CCCC1CCOC(C)S1` (stereo not given): “inactive”; for `C=C[Si]1(C)O[Si](C)(C=C)O[Si](C)(C=C)O[Si](C)(C=C)O1` (stereo not given): “inactive”.

As to `OCCOc1cccc(OCCO)c1`, the Potency entry was “inactive”. The same measure for `O=C(O)c1ccccc1-n1cc(C(=O)O)c(=O)c2cc(Nc3c(F)cc(F)cc3Cl)c(Cl)cc21`: “inactive”; for `CCCC(=O)OCc1ccccc1`: “inactive”; for `O=c1c2ccccc2oc2ccccc12`: “inactive”. With `CCC(C)CCCC(C)(C)O` (stereo not given) the entry was “inactive”. With `O=C(OCCCCCOC(=O)c1ccccc1)c1ccccc1` the entry was “inactive”; with `Cc1c(Nc2ncccc2C(=O)O)cccc1C(F)(F)F`, “inactive”; with `NC(=O)c1ccccc1`, “inactive”. Take `Clc1nc2ccccc2nc1Cl`: the Potency entry is “inactive”.

With `O=[N+]([O-])c1cccc(I)c1`, the Potency entry is “inactive”.

As to `CC(C(=O)O)c1ccc(/C=C2\CCCCC2=O)cc1` (stereo not given), the Potency entry was “inactive”. Take `CCOc1ccccc1O`: the Potency entry was “inactive”.

Regarding `Nc1ccccc1Nc1ccccc1`, the Potency result is “inactive”.

For the compound `O=C1c2ccccc2C(=O)C1c1ccc2cc(S(=O)(=O)O)cc(S(=O)(=O)O)c2n1`, the Potency is 33.1 µM (active). With `O=C(O)c1ccc2c(c1)nc(C(=O)NC1CCN(C3CC3)CC1)n2Cc1cc(-c2ccc(Cl)s2)on1` the entry was “inactive”; with `CCCCCCC/C=C/C=O`, “inactive”. As for `CC(C)(C)N`, the Potency result is “inactive”. With `O=C(O)CNc1ccccc1` the entry was “inactive”; with `CC(C)CCCCCOC(=O)CS`, “inactive”; with `Cc1cc(N)n(-c2ccccc2)n1`, “inactive”. With `CC(C(=O)O)c1ccc2c(c1)Cc1cccnc1O2` (stereo not given), the Potency entry was “inactive”. The same measure for `C=CC(=O)OCCCCCCCCCC`: “inactive”; for `CCCCCC1CCC(=O)O1` (stereo not given): “inactive”; for `C/C(=C(\CCO)SS/C(CCO)=C(\C)N(C=O)Cc1cnc(C)nc1N)N(C=O)Cc1cnc(C)nc1N`: “inactive”. With `CCCC1CCCC(=O)O1` (stereo not given) the entry was “inactive”. In the case of `CCCCCCCCC(=O)OCC(C)OC(=O)CCCCCCCC` (stereo not given), the Potency entry is “inactive”.

Turning to `CCOC(OCC)OCC`, the Potency result is “inactive”. The same measure for `N#C[C@@H]1CC(F)(F)CN1C(=O)CNC1CC2CCC(C1)N2c1ncccn1` (stereo not given in full): “inactive”; for `CC(C)C/C=C(\C=O)c1ccccc1`: “inactive”; for `COC(=O)c1cc(Cl)ccc1[N+](=O)[O-]`: “inactive”. In the case of `CC[C@H](NC(C)C)[C@H](O)c1ccc(O)c2[nH]c(=O)ccc12`, the Potency result was “inactive”.

On to `Cc1cccc(C)c1NC(=O)CN1CCCC1`, for which the Potency result was “inactive”. With `C1=COCCC1` the entry was “inactive”.

`CC(COc1ccccc1)NC(C)C(O)c1ccc(O)cc1` (stereo not given): the Potency result was “inactive”.

Turning to `CCCN(C1CCN(C(=O)C2CCNCC2)CC1)[C@@H]1CCc2ccc(OC)cc2C1`, the Potency entry was “inactive”.

As to `CCOc1ccc(NC(C)=O)cc1N`, the Potency entry is “inactive”. The same measure for `O=C(Cl)c1ccc(F)c(Cl)c1`: “inactive”.
